The list is not random: actives were taken first. Their share in the collection is about 2.2%.
aSyn rescue: qHTS of alpha-syn Inhibitors | Potency, µM (highest dose often 46.1 µM), hits mostly activators | Yeast expressing alpha-synuclein, growth rescue, BacTiter-Glo, 24 h | 370,000 tested, 0.14% active; note: nearly all actives have a fitted effect of over 65% in size
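Rescue of yeast growth: cells expressing toxic alpha-synuclein, induced in galactose at OD600 0.02, incubated with compound 24 h at 30 C. ATP luminescence quantified growth; inhibitors of toxicity appear as activators.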
FUS suppressor: qHTS for Suppressors of FUS Proteinopathy: Primary screen using FUS-linked yeast assay | Potency, µM (titrated, usually from 76.6 µM), hits mostly activators | S. cerevisiae FUS-expressing, growth rescue, OD600, 24 h | AID 1347120, 2019 | 390,000 tested, 0.24% active; note: nearly all actives have a fitted effect of over 55% in size
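Toxicity suppression screen in FUS-yeast. Cells induced with 2% galactose, starting OD 0.005, treated 24hr at 30C with compounds at multiple final concentrations; growth by OD600.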
Abeta rescue: qHTS for compounds that reverse cellular toxicity of Amyloid beta (A-beta) peptide in yeast: Primary Screen | yeast expressing A-beta42, growth rescue, OD600, 48 h; response scale: 0% DMSO, 100% iron-clioquinol control | Potency, µM (doses to about 46.1 µM), most hits filed as activators | AID 1347071, 2019 | 410,000 tested, 0.063% active; note: nearly all actives have a fitted effect of over 55% in size
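Growth rescue measured by 600 nm absorbance after 48 h yeast culture at 30 C with compound. Values normalized between DMSO and an equimolar ferric chloride plus clioquinol control.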
Mito fusion act: qHTS Assay for Small Molecule Inhibitors of Mitochondrial Division or Activators of Mitochondrial Fusion; AID 485298, 2010; 320,000 tested, 0.23% active; S. cerevisiae fusion-defective mutant growth rescue, CellTiterGlo 48 h; Potency, µM (doses to about 46.1 µM), hits mostly activators; note: nearly all actives have a fitted effect of over 45% in size
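Luminescent cell viability in 1536-well qHTS format served as the measure of rescued growth in ts fusion-mutant S. cerevisiae cultured on non-fermentable YPEG for 48 hours at 37C.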
TDP43 rescue: qHTS of TDP-43 Inhibitors. TDP-43 expressing yeast growth rescue, BacTiter-Glo, 24 h. Potency, µM (top dose mostly 46.1 µM), hits mostly activators. 410,000 tested, 1.8% active. AID 652104, 2013; note: nearly all actives have a fitted effect of over 50% in size
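In this qHTS, compounds that restore growth of yeast expressing TDP-43 appear as activators. Cells (OD600=0.02, galactose medium, raffinose-pregrown) are incubated with compound 24 hr at 30 deg C and growth is quantified by BacTiter-Glo.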
Numbers stand for hits; n = inactive; u = inconclusive; x = no result given; [ ] = remark or other dose. Calls come from the whole dose curve; as a rule, active = well fitted curve in the direction sought with a large enough effect; inconclusive = small, poorly fitted or top-dose-only effect, or another doubt; inactive = no such curve, though single readings can be large; an effect the other way counts as inactive or inconclusive.

SMILES	aSyn rescue	FUS suppressor	Abeta rescue	Mito fusion act	TDP43 rescue
Cc1ccccc1-c1cccc([C@@H]2C[C@H]3[C@H](CON3C)CN2C(=O)C(C)(C)C)c1	n	n	n	x	n
O/N=C1\CCCc2ccc3ccccc3c21	n	n	n	n	11µM
CN(C)c1ccc(/C=C/c2ccnc3ccc(-c4ccccc4)cc23)cc1	n	x	x	x	x
O=C(CSc1cccc[n+]1[O-])C12CC3CC(CC(C3)C1)C2	n	n	u	n	14µM
CCc1ccc(N2C=C(C(=O)OC)C(c3ccc(OC)cc3)C(C#N)=C2N)cc1 (stereo not given)	25µM	u	n	x	u
O=C(c1cc(-c2ccc(O)cc2)on1)N1CCc2ccccc2C1	n	n	n	n	14.1µM
COC1CCC2(C)C(=CCC3C4CC(O)CC4(C)CCC32)C1 (stereo not given)	n	x	n	x	14.1µM
COc1ccc(/C=C2\SC(N3CCCCC3)=NC2=O)cc1OC	n	n	n	n	n
CSc1nc2ccc(NS(=O)(=O)c3ccc([N+](=O)[O-])cc3)cc2s1	n	n	n	n	u
O=[N+]([O-])c1nn(-c2ccccc2)n(O)c1=NCCc1ccccc1	n	x	n	18µM	7.1µM
O=C(COC(=O)c1cc(=O)[nH]c(=O)[nH]1)Nc1cccc(S(=O)(=O)N2CCOCC2)c1	n	n	n	n	n
CCCc1nc2ccc(NC(C)=O)cc2c(=O)n1Cc1ccccc1Cl	n	n	n	n	20µM
Cc1ccc(C2C=CC(C#N)=CN2Cc2ccccc2)cc1 (stereo not given)	n	n	n	x	u
COc1ccc(C2=NN3C(C2)c2ccccc2OC32C(=O)N(C)c3ccccc32)cc1 (stereo not given)	n	u	n	n	22µM
O=C(COc1ccc(F)cc1)Nc1ccc(Cl)c(-c2nc3ccccc3[nH]2)c1	x	n	n	x	n
O=C(C[C@@H]1C[C@H]2c3cc(NC(=O)C4CCC4)ccc3O[C@H]2[C@@H](CO)O1)NCc1ccc(-c2ccccc2)cc1	n	n	n	x	n
COc1cc(NC(=O)c2cc(C)on2)cc(C(=O)Nc2cccc(C(F)(F)F)c2)c1	n	n	n	n	12.6µM
COc1ccc(NC(=O)CCn2c(=O)c3cccn3c3ccccc32)cc1	n	n	n	n	n
CCCCc1cc(=O)oc2cc(OS(C)(=O)=O)ccc12	n	n	n	16µM	u
Cc1ccc(C(=O)c2coc3ccc(O)c(Cl)c23)cc1	n	n	n	n	16µM
O=C(Nc1nc2c(s1)CCc1ccccc1-2)c1ccco1	n	n	n	n	13µM
COc1ccc([C@H]2CC(=O)C=C(c3cc(F)ccc3F)C2)cc1OC	n	n	n	u	22µM
Cn1c(SCC(=O)Nc2ccc(Cl)cc2F)nnc1-c1ccco1	2.82µM	n	n	n	n
COCCN1Cc2cccc(C(=O)Nc3ccc(Cl)cc3Cl)c2C1=O	x	n	n	x	16µM
S=C(NC1CCCC1)N1CCN(C/C=C/c2ccccc2)CC1	n	n	n	n	n
SMILES	aSyn rescue	FUS suppressor	Abeta rescue	Mito fusion act	TDP43 rescue
O=C(c1ccccc1)C1CCN(C(=O)c2c(F)cccc2F)CC1	n	n	n	n	11µM
CCSc1nnc(NC(=O)CSc2nccn2-c2cccc(C)c2C)s1	n	n	n	n	15.8µM
C=CCOC(=O)C1=C(C)NC(=S)NC1/C=C/c1ccccc1 (stereo not given)	n	n	n	n	n
CCOC(=O)c1cnc(NCc2ccccc2)nc1C	x	n	n	n	7.1µM
CCCCn1c(SCC(=O)OCC)nc2c(sc(=S)n2-c2ccccc2OC)c1=O	n	n	n	n	13µM
Cc1cc(C(=O)C(=O)O)c(C)n1-c1ccc(Cl)cc1	n	n	n	n	n
CCOC(=O)C1=CCN(S(=O)(=O)c2ccc(C)cc2)C1c1ccccc1 (stereo not given)	n	n	n	x	n
Cc1cc(C(=O)CSc2ccc3c(c2)OCCO3)c(C)n1C1CC1	n	n	n	n	20µM
CNc1oc(-c2cccs2)nc1S(=O)(=O)c1ccccc1	n	n	n	n	n
C[C@H]1CN([C@@H](C)CO)S(=O)(=O)c2ccc(/C=C/c3ccccc3)cc2O[C@H]1CN(C)C(=O)NC1CCCCC1	n	11.2µM	n	x	n
CC1(C(=O)N2CCN(c3ccc([N+](=O)[O-])cc3)CC2)CC1(Cl)Cl (stereo not given)	n	n	n	n	11µM
Cc1ccc(-c2nonc2NC(=O)c2ccco2)cc1C	x	n	n	x	20µM
CC1CN(c2nc3c(c(=O)n(Cc4ccc(Cl)c(Cl)c4)c(=O)n3C)n2C)CC(C)O1 (stereo not given)	n	u	n	u	25µM
CC(C)(C)C(=O)NC1CCCCN(Cc2cccc(Cl)c2)C1=O (stereo not given)	x	n	x	x	x
Cc1c(Cl)cccc1NC(=S)NCCc1ccc(C(F)(F)F)cc1	n	n	u	n	14µM
Cc1ccccc1-c1nc(CS(=O)(=O)CC(=O)Nc2cccc(C(F)(F)F)c2)c(C)o1	x	n	n	x	n
Cc1ccc(-c2cc(C(=O)N3CCN(S(=O)(=O)c4ccc(Br)cc4)CC3)[nH]n2)cc1C	x	n	n	x	n
Clc1nc(Cl)nc(NCCC2=CCCCC2)n1	n	n	n	n	10µM
COc1ccc(-c2nnc(-c3ccc(N(C)C)cc3)o2)cc1	n	u	n	n	n
CCOC(=O)c1cccc(NC(=O)c2ccc3nc(CCc4ccccc4)oc3c2)c1	x	n	n	x	n
CCSc1nnc(NC(=O)CN2C(=O)N(C)C3(CCCCC3)C2=O)s1	n	n	n	n	n
CC(C)(C)c1cnnn1-c1ccc(C(=O)CCl)cc1	n	n	n	n	8.9µM
O=C(CC(c1ccccc1)c1ccccc1)OCn1nnc2ccccc2c1=O	n	n	n	n	17.8µM
Cc1cc(Cl)ccc1OCC(=O)N1CCCN(C(=O)COc2ccc(Cl)cc2C)CC1	u	x	n	n	25µM
COc1ccc(CNc2nc3c(c(=O)n(C)c(=O)n3C)n2Cc2ccccc2Cl)cc1	x	n	n	x	n
SMILES	aSyn rescue	FUS suppressor	Abeta rescue	Mito fusion act	TDP43 rescue
CN(C(=O)c1ccc(NC(=O)Cc2ccc(NC(=O)C3CCCN(C(=O)C4CCC4)C3)cc2)cc1)C1CCCC1 (stereo not given)	n	n	n	x	n
Cc1ccc(C(=O)N[C@H](C(=O)N2CCN(c3ccccc3F)CC2)C(C)C)cc1	n	n	n	n	n
COc1ccc(CC(=O)NC2CCCCN(Cc3ccc(Cl)cc3)C2=O)cc1OC (stereo not given)	x	n	x	x	x
CC1(C(=O)NCc2cccc3ccccc23)CCN1C(=O)Cc1ccc(-c2ccccc2)cc1 (stereo not given)	u	u	n	x	u
Clc1ccc(-c2nnc(-c3cccnc3)o2)cc1	n	n	n	n	13µM
O=[N+]([O-])c1nn(-c2ccccc2)n(O)c1=NC1CCN(Cc2ccccc2)CC1	n	n	n	n	n
